Hit rate of the full screen: of about 360,000 compounds, about 5,000 (1.4%) were called active. This is one part of a sample in which actives are shown more often than they occur. A number with no mark means an inactive call.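 How the source made its calls: active means inhibition of 50% or more, scaled per plate between neutral and stimulator controls; inactive means the rest.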
assay: mitochondrial permeability transition pore inhibitors, primary screen, biochemical, isolated mouse mitochondria, absorbance (AID 602449); conditions: Ca2+ swelling absorbance, 30 min, at 10 µM, stronger effect = higher value;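 further: 0% = DMSO wells given calcium and 100% = 1 mM EGTA wells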

Row | SMILES | inhibition
1 | CC12CN(NC(=O)c3ccc(Cl)cc3)C3(C#N)CC1CCC23C (centres undefined) | 8.6%
2 | Cc1ccc(-c2ccc(=O)n(Cc3ccc(F)cc3Cl)n2)cc1 | 0%
3 | CC(=O)Nc1ccc(NS(=O)(=O)c2ccc3c(c2)NC(=O)CC(=O)N3)cc1 | -1.8%
4 | COc1ccccc1N1CCN(Cc2ccc(OC)c3ccccc23)CC1 | 1.3%
5 | CCOC(=O)C1CCCN(S(=O)(=O)c2ccc(-n3cnnn3)c(C)c2)C1 (centres undefined) | 0.9%
6 | CC(C)c1ccc(C=NNc2ccc([N+](=O)[O-])cn2)cc1 | 7%
7 | CCOC(=O)c1sc2nc(C)nc(SCC(N)=O)c2c1C | 0.2%
8 | CCc1nc2c(OCc3cccc(OC)c3)cccn2c1N(C)C(=O)C(C)C | -1.6%
9 | CNS(=O)(=O)c1ccc(NC(=O)Nc2ccc3c(c2)OCO3)cc1 | 0.6%
10 | COc1ccc(NC(=S)NCc2cccs2)c(OC)c1 | 2.2%
11 | CCCc1ccc(OCCNC(=O)c2ccccc2Br)cc1 | 0.4%
12 | Cn1nccc1NC(=O)Nc1ccc(OC(F)(F)F)cc1 | 60.1% (active)
13 | COc1ccc(OCCCC(=O)OC(C)C(=O)Nc2ccccc2[N+](=O)[O-])cc1 (centres undefined) | 0.5%
14 | COc1ccccc1N1CC(C(=O)Nc2nnc(SCC(=O)NC(C)C)s2)CC1=O (centres undefined) | 0.4%
15 | CC(C)Oc1ccc(C(=O)Nc2cc(=O)n(C)c(=O)n2C)cc1 | -1.9%
16 | CCC(C)NC(=O)c1ccccc1NC(=O)c1ccccc1N(C)S(C)(=O)=O (centres undefined) | 0.4%
17 | Cc1nnc(NC(=O)Cn2c(=O)sc3ccccc32)s1 | -2.7%
18 | O=[N+]([O-])c1ccc(N=NNc2ccc([N+](=O)[O-])cc2)cc1 | 21.4%
19 | COc1ccc(C)cc1S(=O)(=O)N(CC(=O)Nc1cccc([N+](=O)[O-])c1)c1ccc(C)cc1 | 0.7%
20 | CC(C)S(=O)(=O)c1csc(NC(=O)Nc2ccc(Cl)cc2)c1Cl | 88.8% (active)
21 | Cc1cccc(NS(=O)(=O)c2ccc([N+](=O)[O-])cc2)n1 | 0.2%
22 | OCCC1CN(Cc2ccc3nsnc3c2)CCN1C1CCCC1 (centres undefined) | 2.1%
23 | Cc1cc(S(=O)(=O)N2CCOCC2)ccc1OCC(=O)Nc1cccc(C(F)(F)F)c1 | -0.9%
24 | CC/C(=N\NC(=S)NC(C)C)c1ccc(OC(F)F)cc1 | 1.8%

Row | SMILES | inhibition
25 | CCCC(C)C(=O)OCC(=O)Nc1c(Br)cc(C)cc1Br (centres undefined) | -0.2%
26 | Cc1ccccc1CNC(=O)CCC(=O)N1Cc2ccccc2Oc2ncccc21 | -0.6%
27 | COc1ccc(N(CC(=O)N2CCOCC2)S(=O)(=O)c2ccccc2)cc1Cl | 1.3%
28 | CN(CC(=O)Nc1ccccc1[N+](=O)[O-])Cc1ccc(Br)cc1 | 1.1%
29 | CN(c1cccc(NC(=O)c2ccc(CN3CCc4ccccc4C3)cc2)c1)S(C)(=O)=O | 0%
30 | COc1cccc(-c2cc3nc(NCc4ccccc4OC)n(C)c(=O)c3s2)c1 | 1.9%
31 | O=C(CSc1ccccc1)Nc1nnc(/C=C/c2ccccc2)s1 | 2.2%
32 | COc1cc(Cl)c(C)cc1NC(=O)CSc1nnc(CN2CCCC2)o1 | -2%
33 | COc1cccc(NC(=O)Nc2nnc(N3CCCCC3C)s2)c1 (centres undefined) | 0.5%
34 | CCOC(=O)c1ccc(NC(=O)CS(=O)(=O)c2cn(CC)c3ccccc23)cc1 | 1%
35 | COc1cccc(NC(=O)CSc2nnc(-c3cccnc3)o2)c1 | -1.2%
36 | Cc1sc(NC(=O)C2=COCCO2)c(C#N)c1C | -0.9%
37 | CCCCC(=O)NCc1ccc(F)cc1 | 0.7%
38 | NC(=O)Cn1c(=O)oc2ccccc21 | -0.1%
39 | CC(CNc1ccc([N+](=O)[O-])cc1)NC(=O)c1ccccc1Br (centres undefined) | 0%
40 | O=C(c1ccc(-c2ccccc2)cc1)C1CCCN(C(=O)c2cncs2)C1 (centres undefined) | -1.8%
41 | Cc1nc2scc(-c3cccs3)c2c(=O)n1N | -3.1%
42 | Cc1ccc(C(=O)c2ccc(N3CCN(C)CC3)c([N+](=O)[O-])c2)cc1 | 0.6%
43 | CC(C)NS(=O)(=O)c1ccc(NC(=O)C2CCCCC2)cc1 | -1.2%
44 | Fc1ccc(COc2cccc(-c3n[nH]c(=S)o3)c2)cc1 | 8.5%
45 | O=C1NC(=O)C2C1C(c1ccc([N+](=O)[O-])cc1)=NN2Cc1ccccc1 (centres undefined) | 0.1%
46 | Cc1ccc(Nc2c(F)c(F)c(F)c(F)c2C(=O)O)c(C)c1 | -0.7%
47 | CN(C)Cc1c(C#N)c2ccccc2n1C | -1.4%
48 | C/C(=N\NC(=S)NCc1ccccc1)c1ccc(Cl)cc1 | 3.5%

Row | SMILES | inhibition
49 | O=C(Cc1ccccc1)Nc1c(C(=O)N2CCCCCC2)cnn1-c1ccccc1 | -1.2%
50 | CN(C)Cc1ccccc1C1(O)c2ccccc2CSc2ccccc21 (centres undefined) | 52.8% (active)
51 | CC(C)N(Cc1ccccc1)C(=S)Nc1ccc(OC(F)F)cc1 | 5.8%
52 | O=S(=O)(Nc1ccc(O)c2ccccc12)c1ccc(OC(F)(F)F)cc1 | 34.9%
53 | CCn1c(NC(=O)c2ccccc2)c(-c2cccs2)c(=O)c2ccccc21 | 1.4%
54 | NS(=O)(=O)c1ccc(NC(=S)Nc2ccc(Br)c(Cl)c2)cc1 | 102% (active)
55 | CC(NC(=S)Nc1ccc(OC(F)F)cc1)c1ccc(F)cc1 (centres undefined) | 102% (active)
56 | CCOc1ccc(S(=O)(=O)Nc2nccs2)cc1 | 0.5%
57 | Cc1ccc(NC(=O)CCNC(=O)c2ccc([N+](=O)[O-])cc2)cc1S(=O)(=O)N1CCOCC1 | -1.6%
58 | Cc1ccc(-c2noc(CCC(=O)Nc3ccccc3N3CCN(C)CC3)n2)cc1 | 79.9% (active)
59 | COc1ccc(NC(=O)COC(=O)c2ccc(NS(=O)(=O)/C=C/c3ccccc3)cc2)cc1 | -9%
60 | CCOC(=O)N1CCN(C(=O)c2ccc(CN(c3ccc(C)c(C)c3)S(C)(=O)=O)cc2)CC1 | 5.2%
61 | O=C(NNc1c2ccccc2nc2ccccc12)c1cc2ccccc2cc1O | 104% (active)
62 | CCc1cc2c(N3CCN(c4nnc(CC)s4)CC3)ncnc2s1 | 58.3% (active)
63 | Cc1cccc(COc2ccccc2/C=N/Nc2ccc([N+](=O)[O-])cc2)c1 | 69.1% (active)
64 | COc1cc(C(=O)Nc2oc(-c3ccccc3)c(-c3ccccc3)c2C#N)cc(OC)c1OC | 61.1% (active)
65 | Cc1ccn(CC(=O)NC2CCCN(Cc3ccccc3F)C2)n1 (centres undefined) | 0.4%
66 | Cc1cc(C(=O)NCCc2ccc(Cl)cc2)n(-c2ccccc2)n1 | 1%
67 | CC(C)(C)C(=O)NC(NC(=S)Nc1ccc(S(N)(=O)=O)cc1)C(Cl)(Cl)Cl (centres undefined) | -2.5%
68 | CNC(=O)Nc1cc(C(C)(C)C)no1 | -2.3%
69 | COc1ccc(CC(=O)Nc2ccccc2NC(=O)c2ccco2)cc1OC | 2.5%
70 | Cc1nc(-c2ccc(F)cc2)c(CC(=O)Nc2cc(S(=O)(=O)N3CCCCC3)ccc2C)s1 | -0.4%
71 | Cc1cccc(NC(=S)Nc2ccc(Cl)c(Cl)c2)c1 | 101% (active)
72 | O=c1c2ccccc2nc2n1C(CSCc1ccccc1)CS2 (centres undefined) | 52.1% (active)

Row | SMILES | inhibition
73 | COc1ccc(NS(=O)(=O)c2ccc(Oc3c(C#N)cccc3C#N)cc2)cc1 | 91.6% (active)
74 | CN(NS(=O)(=O)c1cccs1)c1ncc(C(F)(F)F)cc1Cl | 2.5%
75 | Cc1ccc(NC(=S)NC(NC(=O)Cc2cccc3ccccc23)C(Cl)(Cl)Cl)cc1 (centres undefined) | 55.5% (active)
76 | CCN1N=C(c2ccccc2)CCC1=O | -2.4%
77 | O=[N+]([O-])c1cccc(C=NN=Cc2ccccc2O)c1 | 2.1%
78 | Cc1cc(N2CCCC2)ccc1NC(=O)COc1ccc(Cl)cc1 | -0.2%
79 | COC(=O)c1ccc(Sc2ccc(F)cc2)c(N)c1 | -3%
80 | CN(C)CCNC(=O)c1ccc(-c2cn3c(-c4ccc(Oc5ccccc5)cc4)cnc3cn2)cc1 | -1.4%
81 | CN(c1cccc(NC(=O)Nc2ccc(Cl)cc2)c1)S(C)(=O)=O | 92.2% (active)
82 | COc1ccc(NC(=O)Nc2ccc3nsnc3c2)cc1 | 87.9% (active)
83 | O=C(Nc1nnc(SCc2ccccc2Cl)s1)c1cccc([N+](=O)[O-])c1 | 96.3% (active)
84 | CCN1C(=O)[C@@H]2[C@@H](c3ccc(-c4cccc(Cl)c4)cc3)N3CCC[C@@]3(C(=O)OC)[C@@H]2C1=O | -1%
85 | CC(C)=CC(=O)Nc1nnc(-c2ccc(F)cc2)s1 | -0.8%
86 | CC(C)CC(COCc1ccc(Cl)cc1)N1CCN(C(=O)c2ccc(C(F)(F)F)cc2)CCC1=O (centres undefined) | -1.6%
87 | Cc1ccc(C(=O)N/C(=C/c2cccnc2)C(=O)O)cc1 | 0.9%
88 | O=C(CNC(=O)OCc1ccccc1)Oc1cc2oc(=O)cc(-c3ccccc3)c2cc1Cl | 7.5%
89 | CCCCN(CCCC)CCC(O)c1cc2c(Cl)cc(Cl)cc2c2cc(C(F)(F)F)ccc12 (centres undefined) | 112% (active)
90 | O=C(Nc1nnc(SCc2c(Cl)cccc2Cl)s1)c1cccc([N+](=O)[O-])c1 | 91.5% (active)
91 | C/C(=N/NC(=O)c1cc(Cl)ccc1O)C12CC3CC(CC(C3)C1)C2 | 9.3%
92 | CC1CCCCC12NC(=O)N(CC(=O)OCc1c(F)cccc1Cl)C2=O (centres undefined) | 1.5%
93 | O=C1CCCCC1Sc1ccc(Cl)cc1[N+](=O)[O-] (centres undefined) | -0.4%
94 | COc1ccc(NC(=O)CN(C)C(=O)c2ccc(NC3CC3)c([N+](=O)[O-])c2)cc1 | 0.5%

Reference: PubChem BioAssay AID602449 (Sanford-Burnham Center for Chemical Genomics, 2012)
